From PubChem BioAssay AID651821 (The Scripps Research Institute Molecular Screening Center, 2012)
About 4,700 (1.3%) of roughly 370,000 compounds were called active. Shown is part of a subset that was picked to be rich in actives. A number with no mark means an inactive call.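 The calls were made as follows: active = inhibition above the plate cutoff, the mean of all test compounds on that plate plus 3 SD (cut at about 35% in these data); inactive = the rest.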

Test: small molecules binding CAG repeat RNA – biochemical, fluorescence, primary screen (AID 651821);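 also: 0% = DMSO alone and 100% = 100 µM mitoxantrone as full dye displacement; higher means more dye released from RNA so lower well fluorescence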
Settings: r(CAG) RNA repeat, TO-PRO-1 dye displacement fluorescence; at 3 µM; active compounds read high

Structure (SMILES)	inhibition
COc1cc(C(=O)Nn2c(O)c(C3=c4ccccc4=NC3=O)sc2=S)ccc1O	50.1% (active)
Cc1c(Cl)c([N+](=O)[O-])nn1Cc1ccc(C(=O)N/N=C\c2cc(Cl)ccc2O)o1	7.06%
CCCCC[C@@H]1C=C(C(=O)O)[C@H](c2ccc(C#N)cc2)N1S(=O)(=O)c1ccc(C)cc1	62.3% (active)
Cc1ccc(S(=O)(=O)N2C[C@H]3C(=O)C[C@@H](c4cccc5ccccc45)N(S(=O)(=O)c4ccc(C)cc4)[C@H]3C[C@H]2c2ccc(Cl)cc2)cc1	13.6%
CC(=O)c1ccc(S(=O)(=O)NCC2CCN(C(=O)C(=O)c3cccs3)CC2)cc1	2.35%
Cc1cc2nc(-c3ccco3)c(Cc3cccc(F)c3)n2c(C)c1Br	37% (active)
CCC1CCCCN1C(=S)NC(=O)c1ccco1 (stereo not drawn)	0.91%
Cc1cc(C(=O)Nc2ccc(C)c(S(=O)(=O)N3CCOCC3)c2)c2ccccc2n1	5.4%
O=C(OCC(=O)N1CCCCC1)c1ccc(OC(F)(F)F)cc1	-1.21%
COc1cccc(-c2nn(-c3ccccc3)cc2/C=C(\C#N)C(=O)NCCCn2ccnc2)c1	4.33%
CCOc1cc(C)ccc1OCc1nnc(SCC(=O)Nc2cccc(C(=O)O)c2)n1-c1ccccc1	42% (active)
COc1cccc(CNCCc2c[nH]c3ccccc23)c1OCc1ccccc1F	4.43%
CCOc1ccc(/C=C/C(=O)N(CC)CC(=O)NCc2cccs2)cc1OC	-8.5%
C=CCN1C(=O)[C@@H](CC(=O)N2CCN(C(=O)c3ccco3)CC2)[C@]2(C(=O)OC)CCCCC=C12	7.73%
CCOC(=O)[C@]12CCCCC/C=C\1N(Cc1ccc(OC)cc1)C(=O)[C@H]2CC(=O)N1CCOCC1	4.38%
N#Cc1ccc(OCCCN2CCC(C(O)(c3ccccc3)c3ccccc3)CC2)c(F)c1	-1.54%
COc1cc(NC(=O)C2CCCN(S(=O)(=O)c3ccc(C(C)(C)C)cc3)C2)cc(OC)c1 (stereo not drawn)	9.76%
Cc1cc(NS(=O)(=O)c2ccccc2)no1	-0.66%
CN(C)[C@H]1CCN(c2cccc3c2S(=O)(=O)N2CC[C@H](C2)O3)C1	1.39%
COC(=O)Nc1nc2ccc(C(=O)C3CC3)cc2[nH]1	4.25%
O=C(O)c1ccc(NN=CC2=C(N3CCOCC3)/C(=C/c3ccccc3)CC2)cc1	48.1% (active)

Structure (SMILES)	inhibition
O=C(O)c1ccc(NC(=O)c2cn(-c3ccccc3)nc2-c2ccc(Cl)cc2)cc1	80.9% (active)
COC(=O)c1c(NC(=O)CSc2nncs2)sc2c1CCCCC2	0.27%
CC(C)CSc1nnc(-c2cccnc2)n1Cc1ccccc1	-1.04%
N#Cc1cccc(C(=O)NCC2CCN(C(=O)C(=O)c3cc4ccccc4o3)CC2)c1	2.89%
COC(=O)[C@]1(Cc2ccccc2)NC=C(C(=O)c2ccccc2)[C@@H]1c1cccc(OC)c1	4.57%
Cc1ccc(-c2nnc(SCC(=O)Nc3ccc(Oc4ccccc4)cc3)n2Cc2ccco2)cc1	10.4%
CCCc1cc(=O)[nH]c(SCC(=O)Nc2ccc(C(=O)Nc3ccccc3OC)cc2)n1	31.1%
CCOC(=O)/C=C/c1ccccc1O	0.7%
COc1ccc(-c2cc(-c3nnc(SCc4ccc([N+](=O)[O-])cc4)n3N)[nH]n2)cc1	9.69%
O=C(CCCN1C(=O)/C(=C\c2ccco2)SC1=S)Nc1cccc2ccccc12	40.1% (active)
CC(=O)Nc1ccc(C(=O)CSc2nc3ccc(C)cc3[nH]2)cc1	14.5%
COc1cc(NS(=O)(=O)c2ccc(NC(=S)NC(=O)c3ccccc3)cc2)nc(OC)n1	24.5%
CCN(CC)C(=O)CC[C@@H]1CC[C@]2(CCCN(S(=O)(=O)C3CCCCC3)C2)O1	-0.19%
Cc1c(C(=O)Nc2cccc(Cl)c2)cn2c(nc3ccccc32)c1C#N	0.68%
Cc1ccc(-n2c(SCC(=O)Nc3cccc4ccccc34)nnc2-c2ccccn2)cc1	3.79%
COc1ccc(OC)c(NC(=O)CSc2nc(-c3ccccc3)cc(=O)[nH]2)c1	37.5% (active)
COc1ccc(NS(=O)(=O)c2cc(NC(=O)CC(=O)c3ccc([N+](=O)[O-])cc3)ccc2C)cc1	42.4% (active)
COC(=O)c1cnn2c(C(F)(F)F)cc(-c3ccco3)nc12	10.2%
COc1ccc(CN2C/C(=C/c3ccccc3)N3C(=O)C[C@@H](c4ccccc4)N=C23)c(OC)c1	2.75%
CCc1nnc(NS(=O)(=O)c2ccc(N=Cc3c(C)[nH]n(-c4ccc(C)cc4)c3=O)cc2)s1	56.7% (active)
O=C(NC1CCCCN(Cc2ccc(Cl)cc2)C1=O)c1ccc(Br)cc1 (stereo not drawn)	2.36%

Structure (SMILES)	inhibition
O=C(CC(O)(C(F)(F)F)C(F)(F)F)Nc1ccc(Cl)c(Cl)c1	4.89%
Cc1ccc(NC(=O)N2c3ccccc3SC2c2ccco2)c(C)c1 (stereo not drawn)	5.91%
N#Cc1c(-c2ccccc2)cc(-c2ccccc2)nc1SCC(=O)O	55% (active)
Nn1c(SCC(=O)Nc2ccc(S(N)(=O)=O)cc2)nnc1-c1n[nH]c2c1CCC2	3.81%
OC(c1ccccc1)c1nc(-c2cnc3ccccc3c2)cs1 (stereo not drawn)	16.2%
O=C(O)c1ccc(N=NN2CCOCC2)cc1	3%
CCOC(=O)C(NC(=O)CC(C)C)(Nc1sc2c(c1C(N)=O)CCCC2)C(F)(F)F (stereo not drawn)	-6.2%
COc1cc(NC(=O)COc2ccccc2Cl)ccc1NC(=O)C(C)C	-5.61%
CN1C(=O)C(Br)(Br)CC1c1cccnc1 (stereo not drawn)	1.36%
C=CCN1C(=O)N(Cc2ccccc2)c2ccccc2S1(=O)=O	-0.57%
Cc1ccc(-c2nc(C3CCCN(S(=O)(=O)c4ccc(Br)s4)C3)no2)cc1 (stereo not drawn)	5.63%
CCCCCC(O)c1cccc(OCc2ccc3ccccc3n2)c1 (stereo not drawn)	1.42%
Cc1ccc(CNC(=O)Nc2nnc([C@H]3C[C@H](O)[C@@H](CO)O3)s2)cc1	6.41%
CCc1nn(CCCC(=O)NC(C)c2ccccc2)c(=O)c2cc3occc3n12 (stereo not drawn)	-1.26%
COc1ccc(S(=O)(=O)/N=C2\C=C(NS(=O)(=O)c3ccccc3)C(=O)c3ccccc32)cc1	63.6% (active)
COC(=O)c1ccc2nc(-c3ccc(OC)c(OC)c3)c(Cc3ccccc3)n2c1	9.92%
O=C1c2ccccc2NC(c2ccccc2O)N1NS(=O)(=O)c1ccccc1 (stereo not drawn)	2.81%
O=C(c1c[nH]c2ccccc12)N1CCC(Oc2cccnc2)CC1	0.25%
C[C@H](NC(=O)[C@@H]1Cc2ccccc2CN1C(=O)OC(C)(C)C)C(=O)NC1CCCC1	-7.18%
C#CCN([C@H](C(=O)OC)C(C)CC)S(=O)(=O)c1ccccc1Br (stereo partly drawn)	-1.79%
CCOC(=O)Cn1c2c(n(-c3ccc(F)cc3)c1=O)C=C(c1ccccc1)[C@@H](C)C(C(=O)N(C)C1CCCCC1)=C2	7.36%

Structure (SMILES)	inhibition
C[C@H]1CN([C@@H](C)CO)C(=O)CCCn2nncc2CO[C@@H]1CN(C)Cc1ccc(Oc2ccccc2)cc1	1.78%
Cc1cc(C(=O)N/N=C/c2ccc(O)c([N+](=O)[O-])c2)c(C)n1-c1ccc(F)cc1	40.9% (active)
CSc1ccc(C=Nn2c(-c3ccc(F)cc3)n[nH]c2=S)cc1	45.4% (active)
C[C@H](CO)N1C[C@H](C)[C@@H](CN(C)C(=O)Nc2ccccc2F)OCc2cn(nn2)CCCC1=O	0.24%
Nn1c(SCC(=O)Nc2cccc3ccccc23)nnc1-c1cc(-c2ccc(F)cc2)n[nH]1	9.39%
Cc1c(C)c2cc3c4c(oc3c(C)c2oc1=O)CCCC4	5.96%
O=C1C=C(c2ccc(Cl)cc2)C(=O)N1Nc1ccccc1	8.98%
COC(=O)C1=C(C(=O)OC)C2C=C(C(C)C)C1C(=O)C2(C)O (stereo not drawn)	2.51%
COc1cccc(CNC(=O)[C@H]2CCCN2C(=O)[C@H]2CCCN2C(=O)C2CCCCC2)c1	1.57%
COc1ccc(/C=C(/NC(=O)c2ccco2)C(=O)Nc2ccc(C(C)=O)cc2)cc1	1.57%
C[C@@H]1CN([C@@H](C)CO)S(=O)(=O)c2ccc(-c3ccc(C(=O)N(C)C)cc3)cc2O[C@@H]1CN(C)Cc1ccccc1C(=O)O	3.43%
Cc1c(Cl)cccc1NC(=O)CCC(=O)N/N=C/c1ccco1	-4.6%
Cc1ccc([C@@H]2CC(=O)[C@@H]3CN(S(=O)(=O)c4ccc(C)cc4)[C@H](c4ccccc4F)C[C@@H]3N2S(=O)(=O)c2ccc(Cl)cc2)cc1	9.69%
O=C(c1cnn(-c2ccc(Cl)cc2)c1)c1ccccc1O	2.23%
C[C@H](C(=O)N(C)c1ccccc1)[C@@H](O)c1ccc2ccccc2c1	1.73%
O=[N+]([O-])c1cc(Br)c(O)c(/C=N/Nc2nc3ccccc3s2)c1	64.1% (active)
CN1CCCCC(NC(=O)C(C)(C)C)C1=O (stereo not drawn)	2.33%
Cc1ccc(S(=O)(=O)N2CCN(C(=O)c3ccccc3-c3nc4ccccc4s3)CC2)c(C)c1	-1.03%
CCCCCCCCNS(=O)(=O)/C=C/c1cc(C)ccc1CNC(=O)OC(C)(C)C	5.11%
N#Cc1ccccc1CN1C(=O)S/C(=C/c2cccn2-c2cccc(C(=O)O)c2)C1=O	58.4% (active)
